Source: PubChem BioAssay (NCATS)
Results filed as inconclusive are left out. Values without a mark were called inactive. Activity calls are given as the source filed them. Calls come from the whole dose curve; as a rule, active = well fitted cell-killing curve with a large enough effect; inconclusive = small, poorly fitted or top-dose-only effect, or effect the other way; inactive = no such curve, though single readings can be large or run the other way.

Assay: Viability qHTS for spleen associated tyrosine kinase inhibitor (SYKi) drug resistant MV4-11 cells (AID 1963824); note: nearly all actives have a fitted effect of over 35% in size
Settings: SYKi-resistant MV4-11 viability, CellTiter-Glo, 72 h; series mostly up to 45 µM; viability, % of control: at the top concentration
Source text: Department of Medicine, Hematology/Oncology
University Hospital Frankfurt, Germany.
Trials have shown promising clinical activity of the selective SYK inhibitor entospletinib in patients with high expressing HOXA9/MEIS1 acute leukemias. As the development of resistance mechanisms is a common problem in the use of targeted drugs, we performed a chemical library screen to identify drug sensitivities in SYK inhibitor resistant AML cells. […] Glucocorticoids are potent immunosuppressants which work in part by inhibiting the transcription of cytokine genes.
Described herein is a viability screen to look for activity in the SYK inhibitor drug resistant cell line against four NCATS compound libraries (MIPE 5.0, NPC, NPACT, and Kinase) totaling 11372 compounds. Active hits were reacquired for confirmation and further secondary assay testing.
SEQUENCE No. (e.g., 1, 2, 3, etc.); […] (e.g., Cells, Incubation, Reagent, etc.); VALUE; DESCRIPTION.
1; Media; 2uL; white, solid-bottom Corning assay plate.
2; Compounds; 23nL; Echo acoustic dispenser.
3; Cell; 5uL; 500 cells per well.
4: Incubation; 72hr; 37 C, 5% CO2, 95% humidity.
5; Reagent; 3uL; CellTiter-Glo reagent (Promega).
6; Incubation; 10min; room temperature.
7; Detection; Luminescence; ViewLux plate reader (PerkinElmer).
NOTES (numbers refer to Sequence numbers above
1. Quantitative high-throughput screening (qHTS) of small molecule compounds was conducted on drug resistant SYKi MV4-11 cell line.
2. Twenty-three nanoliter of small molecule compounds were added to each assay plates using the Echo acoustic dispenser (Beckman Coulter).
3. Cells were seeded into the assay plates at a final density of 500 cells in 5uL of media per well using the Multidrop Combi dispenser.
4. Plates were covered with stainless steel gasketed lids and incubated for 72 hours at standard cell culture conditions.
5. Viability was assessed by adding 3uL of CellTiter-Glo detection reagent (Promega).
6. Plates were covered with gasket lids and incubated for 10 minutes at room temperature.
7. Luminescence was measured on a ViewLux plate reader (PerkinElmer).
Potency is the fitted concentration of half-maximal effect.

Question: Which Potency does the source give for `COC(=O)[C@]12CCC(C)(C)C[C@H]1[C@H]1C(=O)C=C3[C@@]4(C)C=C(C#N)C(=O)C(C)(C)[C@@H]4CC[C@@]3(C)[C@]1(C)CC2` here?
Answer: The Potency was 2630 nM (active).

Question: For `CC1(C)CC[C@]2(NC(=O)C(C)(F)F)CC[C@]3(C)[C@H](C(=O)C=C4[C@@]5(C)C=C(C#N)C(=O)C(C)(C)[C@@H]5CC[C@]43C)[C@@H]2C1`, which Potency is on record?
Answer: The Potency was 2630 nM (active).

Question: For `Nc1ccn(CC(CO)OCP(=O)(O)O)c(=O)n1` (stereo not drawn), which “viability, % of control” value is on record?
Answer: The value was 99.1%.
